In the supplement of paper PMC3545927:
The list shows a part of the results. The true hit rate is not given.

Biological target: furin, P09958
Experiment: furin cleavage Z-score vs untreated control; higher = more cleavage, active = 3.5 or more, inactive = 1 or less, 8 variable residues between constant flanks
Summary of the method: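 Peptides 8 residues long, fused to a cDNA oligonucleotide, were fixed to magnetic beads by the N-terminus and exposed to purified furin. The 0.01 ml reactions contained 50 mM HEPES pH 7.5 with CaCl2 and NaCl at 1:10 enzyme:substrate and ran 7.5, 15 or 30 min. For the cleavage Z-score, log counts of sequenced released DNA were compared with furin-free reactions, lowess-adjusted and scaled by median absolute deviation.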

Sequence of furin, P09958 (P09958 whole entry): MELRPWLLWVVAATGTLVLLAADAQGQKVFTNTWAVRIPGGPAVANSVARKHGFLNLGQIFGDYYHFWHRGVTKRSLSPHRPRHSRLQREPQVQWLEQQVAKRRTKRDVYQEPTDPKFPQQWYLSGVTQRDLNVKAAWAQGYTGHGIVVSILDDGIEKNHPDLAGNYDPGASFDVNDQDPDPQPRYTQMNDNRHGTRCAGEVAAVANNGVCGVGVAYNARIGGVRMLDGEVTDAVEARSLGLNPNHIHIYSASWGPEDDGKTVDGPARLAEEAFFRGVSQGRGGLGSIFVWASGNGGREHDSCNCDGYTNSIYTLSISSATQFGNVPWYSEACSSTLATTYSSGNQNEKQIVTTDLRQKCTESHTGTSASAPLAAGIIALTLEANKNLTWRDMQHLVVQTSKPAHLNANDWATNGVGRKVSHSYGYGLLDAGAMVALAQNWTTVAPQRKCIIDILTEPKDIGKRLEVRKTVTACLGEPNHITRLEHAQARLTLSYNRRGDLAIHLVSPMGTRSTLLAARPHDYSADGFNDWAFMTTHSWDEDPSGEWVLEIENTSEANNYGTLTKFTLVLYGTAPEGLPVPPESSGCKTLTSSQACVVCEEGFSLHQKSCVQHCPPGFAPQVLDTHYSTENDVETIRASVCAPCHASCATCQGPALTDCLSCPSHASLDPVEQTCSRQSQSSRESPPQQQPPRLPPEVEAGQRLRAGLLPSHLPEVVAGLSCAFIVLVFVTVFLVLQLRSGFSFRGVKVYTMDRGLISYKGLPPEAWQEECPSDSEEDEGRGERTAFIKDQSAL

Sequence	furin cleavage Z-score (7.5 min)	furin cleavage Z-score (15 min)	furin cleavage Z-score (30 min)
CAMEECSQGLAGNASASA [HC1756]	0.411 (inactive)	1.43	1.65
CATTPCSGCWAGNASASA [HC1920]	-0.899 (inactive)	-0.942 (inactive)	-0.88 (inactive)
CAVVCLSMSYAGNASASA [HC84]	0.288 (inactive)	-0.622 (inactive)	-0.642 (inactive)
CASFLVFFCFAGNASASA [HC544]	-1.06 (inactive)	-0.337 (inactive)	-0.101 (inactive)
CAGTHGLVSFAGNASASA [HC541]	1.37	0.474 (inactive)	1.36
CARLKRVEDQAGNASASA [FS-1907]	-1.61 (inactive)	0.449 (inactive)	-0.817 (inactive)
CARLKRQPCAAGNASASA [FS-3227]	0.299 (inactive)	-0.962 (inactive)	-0.478 (inactive)
CARLKRALDFAGNASASA [FS-2219]	6.13 (active)	7.48 (active)	7.29 (active)
CARLKRQVTEAGNASASA [FS-2992]	11.3 (active)	12 (active)	11.2 (active)
CAVLATATPPAGNASASA [HC833]	-0.698 (inactive)	-1.92 (inactive)	-0.599 (inactive)
CARDARSVRDAGNASASA [FS-2328]	2.71	4.77 (active)	5.93 (active)
CARSVRSTRDAGNASASA [FS-1075]	9.44 (active)	11 (active)	9.05 (active)
CAREDRAVRDAGNASASA [FS-2413]	-1.11 (inactive)	0.317 (inactive)	-0.31 (inactive)
CARSVRFISNAGNASASA [FS-2821]	-2.17 (inactive)	-0.565 (inactive)	1.32
CARDARMSDAAGNASASA [FS-2204]	-1.21 (inactive)	0.407 (inactive)	0.769 (inactive)
CAFLWRSFRSAGNASASA [FS-327]	-0.934 (inactive)	-0.656 (inactive)	-0.629 (inactive)
CARGGRIFRSAGNASASA [FS-1397]	7.37 (active)	8.25 (active)	7.16 (active)
CATNHRIFRSAGNASASA [FS-384]	1.71	2.99	5.79 (active)
CARGGRDAVIAGNASASA [HC594]	0.336 (inactive)	0.26 (inactive)	0.331 (inactive)
CACHLRRFRSAGNASASA [FS-581]	-0.297 (inactive)	-0.28 (inactive)	0.354 (inactive)
CAQMHRKFRSAGNASASA [FS-703]	6.07 (active)	8.69 (active)	6.07 (active)
CAVVCCSMTYAGNASASA [HC2078]	-0.433 (inactive)	0.0813 (inactive)	-0.381 (inactive)

Sequence	furin cleavage Z-score (7.5 min)	furin cleavage Z-score (15 min)	furin cleavage Z-score (30 min)
CAREDRGAYTAGNASASA [FS-2909]	-0.191 (inactive)	0.288 (inactive)	-1.31 (inactive)
CARNRRGAITAGNASASA [FS-1912]	5.06 (active)	6.46 (active)	7.54 (active)
CARNRRALRDAGNASASA [FS-3010]	7.62 (active)	8.24 (active)	7.01 (active)
CARNRRHHRDAGNASASA [FS-709]	8.79 (active)	10.1 (active)	7.04 (active)
CACFDSTVTEAGNASASA [HC1482]	0.967 (inactive)	-0.854 (inactive)	-1.23 (inactive)
CARNRRHVTEAGNASASA [FS-3011]	12.2 (active)	12.5 (active)	9.58 (active)
CARNRRLVSDAGNASASA [FS-3012]	0.716 (inactive)	3.37	2.68
CARCDRDNTEAGNASASA [FS-2896]	-0.96 (inactive)	-0.486 (inactive)	-1.77 (inactive)
CAFSYDTRCFAGNASASA [HC1479]	-0.0881 (inactive)	-0.998 (inactive)	0.0108 (inactive)
CALDVVCCSMAGNASASA [HC2105]	-0.768 (inactive)	-1.48 (inactive)	-0.867 (inactive)
CARIPQAILDAGNASASA [HC330]	-0.397 (inactive)	0.0404 (inactive)	0.351 (inactive)
CAVGRVVLSGAGNASASA [HC1002]	-0.201 (inactive)	2.15	-1.8 (inactive)
CARNRRSLSGAGNASASA [FS-2577]	5.26 (active)	5.66 (active)	6.3 (active)
CARNRRSILDAGNASASA [FS-2733]	6.77 (active)	9.44 (active)	8.76 (active)
CARNRRTHEFAGNASASA [FS-2048]	-0.109 (inactive)	-0.137 (inactive)	0.595 (inactive)
CARNRRHPRSAGNASASA [FS-560]	11.3 (active)	13.7 (active)	8.58 (active)
CARNRRVAEAAGNASASA [FS-2049]	2.16	3.37	3.98 (active)
CALMPQLPGIAGNASASA [HC1160]	1.4	1.95	0.83 (inactive)
CAPDYNPPLVAGNASASA [HC1306]	0.58 (inactive)	-1.42 (inactive)	-0.164 (inactive)
CADAEVVTSTAGNASASA [HC2283]	-0.438 (inactive)	0.612 (inactive)	0.657 (inactive)
CAGNPAIASLAGNASASA [HC1052]	-0.886 (inactive)	-0.0897 (inactive)	-0.877 (inactive)
